Source: PubChem BioAssay (NCATS)
Records with an inconclusive call do not appear. Activity calls are given as the source filed them. The call rests on the fitted dose curve; in most records, active means well fitted curve in the direction sought with a large enough effect; inconclusive means small, poorly fitted or top-dose-only effect, or another doubt; inactive means no such curve, though single readings can be large; an effect the other way counts as inactive or inconclusive. Where a SMILES comes first, the peptide text is derived from it.

Assays:
[1] = qHTS of pediatric cancer cell lines to identify multiple opportunities for drug repurposing: Primary screen for RD cells (AID 1347104); further: nearly all actives have a fitted effect of over 55% in size
In short: (§1)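 Cells plated at 500-1,000/well in growth medium, compounds added after 5 h. MIPE tested at 11 points (from 0.78 nM), NPC at 8 points (from 0.59 nM). CellTiter-Glo luminescence after 48 h; concentration-response curves from primary screen.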

[2] = qHTS of pediatric cancer cell lines to identify multiple opportunities for drug repurposing: Primary screen for control Hh wild type fibroblast cells (AID 1347106);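 further: series mostly up to about 46 µM; a drop in luminescence marks cytotoxicity and a rise apparent proliferation; nearly all actives have a fitted effect of over 55% in size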
In short: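 Cells (500-1,000/well) in growth media were settled 5 h at 37 degrees C, then given compounds for 48 h. Viability was read as CellTiter-Glo luminescence. Primary runs used MIPE at 11 points (0.78 nM-46 µM) and NPC at 8 points (0.59 nM-46 µM); follow-ups used 11 points.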

[3] = qHTS of pediatric cancer cell lines to identify multiple opportunities for drug repurposing: Primary screen for Rh30 cells (AID 1347107); further: series mostly up to about 46 µM; nearly all actives have a fitted effect of over 75% in size
In short: (§2)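 Cells (500-1,000/well) rested 5 h, then received compounds for 48 h; metabolically active cells were measured by CellTiter-Glo luminescence. Final concentrations spanned up to 46 µM (MIPE, 11-point) or 0.59 nM-46 µM (NPC, 8-point) in primary screens, 11-point in follow-ups.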

[4] = qHTS of pediatric cancer cell lines to identify multiple opportunities for drug repurposing: Primary screen for Rh41 cells (AID 1347108);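 further: series mostly up to about 46 µM; luminescence drop marks cytotoxic hits; nearly all actives have a fitted effect of over 70% in size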
In short: as §1

[5] = qHTS of pediatric cancer cell lines to identify multiple opportunities for drug repurposing: Confirmatory screen for NB1643 cells (AID 1347109); further: nearly all actives have a fitted effect of over 45% in size; further: potency means the concentration at half of the fitted maximal effect
In short: as §2

[6] = qHTS of pediatric cancer cell lines to identify multiple opportunities for drug repurposing: Confirmatory screen for SK-N-MC cells (AID 1347111);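 further: cells exposed to compound for 48 h before the readout; nearly all actives have a fitted effect of over 70% in size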; further: potency means the concentration at half of the fitted maximal effect
In short: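 Seed 500-1,000 cells/well; rest 5 h at 37 degrees C. Pin-transfer compounds, 11-point titration. Incubate 48 h. Add CellTiter-Glo, 15 min RT, read luminescence.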

[7] = qHTS of pediatric cancer cell lines to identify multiple opportunities for drug repurposing: Confirmatory screen for BT-12 cells (AID 1347112); further: nearly all actives have a fitted effect of over 55% in size; further: potency means the concentration at half of the fitted maximal effect
In short: as §2

[8] = qHTS of pediatric cancer cell lines to identify multiple opportunities for drug repurposing: Confirmatory screen for LAN-5 cells (AID 1347113); further: nearly all actives have a fitted effect of over 65% in size; further: potency means the concentration at half of the fitted maximal effect
In short: as §2

[9] = qHTS of pediatric cancer cell lines to identify multiple opportunities for drug repurposing: Confirmatory screen for DAOY cells (AID 1347114); further: nearly all actives have a fitted effect of over 65% in size; further: potency means the concentration at half of the fitted maximal effect
In short: (§3)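 Viability measured as metabolically active cells via CellTiter-Glo luminescence following 48 hours of compound exposure, 11-point dilutions in confirmatory testing. 500-1,000 cells/well plated 5 hours before dosing; controls were DMSO and 2.3 µM bortezomib.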

[10] = qHTS of pediatric cancer cell lines to identify multiple opportunities for drug repurposing: Confirmatory screen for SJ-GBM2 cells (AID 1347116); further: nearly all actives have a fitted effect of over 60% in size; further: potency means the concentration at half of the fitted maximal effect
In short: as §3

[11] = qHTS of pediatric cancer cell lines to identify multiple opportunities for drug repurposing: Confirmatory screen for BT-37 cells (AID 1347117); further: nearly all actives have a fitted effect of over 55% in size; further: potency means the concentration at half of the fitted maximal effect
In short: as §2

[12] = qHTS of pediatric cancer cell lines to identify multiple opportunities for drug repurposing: Confirmatory screen for TC32 cells (AID 1347118);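 further: cells exposed to compound for 48 h before the read; nearly all actives have a fitted effect of over 65% in size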; further: potency means the concentration at half of the fitted maximal effect
In short: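 Measured quantity: luminescence from CellTiter-Glo, reflecting metabolically active TC32 cells following 48 h of compound. Curves came straight from multi-point titrations, with 8 or 11 points in primary and 11 in confirmatory screening.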

[13] = qHTS of pediatric cancer cell lines to identify multiple opportunities for drug repurposing: Confirmatory screen for MG 63 (6-TG R) cells (AID 1347119); further: nearly all actives have a fitted effect of over 55% in size; further: potency means the concentration at half of the fitted maximal effect
In short: as §2

[14] = qHTS of pediatric cancer cell lines to identify multiple opportunities for drug repurposing: Confirmatory screen for Rh41 cells (AID 1347123);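 further: potency means the concentration at half of the fitted maximal effect; 48 h compound exposure; nearly all actives have a fitted effect of over 60% in size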
In short: as §2

[15] = qHTS of pediatric cancer cell lines to identify multiple opportunities for drug repurposing: Primary screen for MG 63 (6-TG R) cells (AID 1347105); further: nearly all actives have a fitted effect of over 50% in size
In short: as §1

[16] = qHTS of pediatric cancer cell lines to identify multiple opportunities for drug repurposing: Confirmatory screen for A673 cells (AID 1347110);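 further: cells exposed to compound for 48 h before the viability read; nearly all actives have a fitted effect of over 65% in size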; further: potency means the concentration at half of the fitted maximal effect
In short: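 Forty-eight-hour viability assay. Follow-up compounds ran at 11-point dilutions; positive control bortezomib at 2.3 uM final, neutral control DMSO.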

[17] = qHTS of pediatric cancer cell lines to identify multiple opportunities for drug repurposing: Confirmatory screen for NB-EBc1 cells (AID 1347115);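 further: cells exposed to compound for 48 h before the viability read; nearly all actives have a fitted effect of over 45% in size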; further: potency means the concentration at half of the fitted maximal effect
In short: as §2

[18] = qHTS of pediatric cancer cell lines to identify multiple opportunities for drug repurposing: Confirmatory screen for control Hh wild type fibroblast cells (AID 1347121); further: nearly all actives have a fitted effect of over 70% in size
In short: as §2

[19] = qHTS of pediatric cancer cell lines to identify multiple opportunities for drug repurposing: Confirmatory screen for U-2 OS cells (AID 1347122); further: nearly all actives have a fitted effect of over 65% in size; further: potency means the concentration at half of the fitted maximal effect
In short: as §2

Measured: Potency

CCCCC(=O)OCC(=O)[C@H]1[C@H](C)C[C@H]2[C@@H]3C[C@H](F)C4=CC(=O)C=C[C@]4(C)[C@@]3(F)[C@@H](O)C[C@@]21C
inactive: [1] | [2] | [3] | [4] | [9]
active: [5] 18.5 µM | [6] 10.4 µM | [7] 14.7 µM | [8] 23.3 µM | [10] 20.8 µM | [11] 20.8 µM | [12] 16.5 µM | [13] 18.5 µM | [14] 29.3 µM

C[N+](C)(CCOc1ccccc1)Cc1cccs1
inactive: [1] | [2] | [3] | [4]

CCC1(c2cnc[nH]2)Cc2ccccc2C1
active: [6] 3.29 µM | [17] 20.8 µM | [11] 10.4 µM | [12] 4.14 µM | [13] 14.7 µM | [14] 16.5 µM
not listed: [2] | [5] | [7] | [9] | [19]
inactive: all other assays above

CC(=O)OCC(=O)[C@@]1(O)CCC2C3CCC4=CC(=O)CC[C@]4(C)C3[C@@H](O)C[C@@]21C (some centres not stated)
active: [16] 16.5 µM | [12] 26.1 µM | [14] 11.7 µM
inactive: [1] | [2] | [3] | [5] | [7] | [8] | [9] | [13] | [18]

CC(=O)N[C@@H](CCC(N)=O)C(=O)O
inactive: [1] | [15] | [2] | [3] | [4]

CCC[C@H](N[C@@H](C)C(=O)N1[C@H](C(=O)O)C[C@@H]2CCCC[C@@H]21)C(=O)OCC
inactive: [1] | [2] | [3] | [4]

CC(=O)N[C@@H](CO)C(=O)N[C@@H](CC(=O)O)C(=O)N[C@@H](CCCCN)C(=O)N1CCC[C@H]1C(=O)O (Ac-SDKP-OH)
inactive: [1] | [15] | [2] | [4]

CC(=O)Nc1ccn(C2COC(COC(=O)c3ccccc3)O2)c(=O)n1 (configuration not stated)
inactive: [1] | [2] | [3] | [4]

CC(C)=CCC/C(C)=C/CC/C(C)=C/C(=O)OCC(=O)[C@@]1(O)CC[C@H]2[C@@H]3CCC4=CC(=O)C=C[C@]4(C)[C@H]3[C@@H](O)C[C@@]21C
active: [5] 23.3 µM | [6] 18.5 µM | [9] 20.8 µM | [19] 20.8 µM | [14] 16.5 µM
inactive: [1] | [15] | [2] | [3] | [4] | [17] | [10]

CCCCCCn1c(=O)c2c(ncn2C)n(C)c1=O
inactive: [1] | [2] | [3] | [4]

CC(C)(C)CC(=O)OCC(=O)[C@@]1(O)CC[C@H]2[C@@H]3CCC4=CC(=O)C=C[C@]4(C)[C@H]3[C@@H](O)C[C@@]21C
active: [16] 2.33 µM
not listed: [8] | [9] | [14]
inactive: all other assays above

CCCc1ccc(OCC(=O)N2CCN(C(=O)COc3ccc(CCC)cc3OC)CC2)c(OC)c1
inactive: [1] | [15] | [4]

CO/N=C(/C(=O)N[C@@H]1C(=O)N2C(C(=O)[O-])=C(C[n+]3ccn4ncccc43)CS[C@H]12)c1nsc(N)n1
inactive: [1] | [15] | [2] | [4]

CO[C@@H]1[C@@H](OC)[C@H](C)[C@@](O)(CC(=O)O)O[C@H]1[C@H](C)[C@H]1O[C@@]2(CC[C@@](C)([C@H]3CC[C@@](C)([C@@H]4O[C@@H]([C@H]5O[C@](C)(O)[C@H](C)C[C@@H]5C)C[C@@H]4OC4C[C@H](OC)[C@@H](OC)[C@H](C)O4)O3)O2)C[C@H](O)[C@H]1C (some centres not stated)
active: [9] 1.85 µM

Nc1ccc2cc3ccc(N)cc3nc2c1
active: [9] 9.27 µM
